# Screening results from PubChem.
# IMPase Li inh = membrane-permeable IMPase blocker, potentiated with lithium; CHO-M1 cells, IP1 TR-FRET (IP-One), carbachol + lithium; Potency, µM (top dose mostly 59.4 µM), for inactives: at the highest dose activity, negative = IMPase inhibition, actives largely listed as inhibitors; 210,000 compounds, 0.35% hits;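 note: IP1 builds up when IMPase is blocked and the TR-FRET signal falls; potency is the fitted concentration of half-maximal effect; plate controls were basal vehicle for no effect and high inhibitor control for full effect; nearly all actives have a fitted effect of over 50% in size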
#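 CHO cells stably expressing M1 receptor (2000/well, cultured 16–30 h) treated 30 min at 37C with compound plus low lithium. Cytosolic IP1 by TR-FRET (665/620 ratio and 620 channel) after 10 min lysis; AC50 by Hill fit.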
# ALDH1A1 inh = blocks purified human ALDH1A1 activity; P00352; Purified ALDH1A1, NADH fluorescence, propionaldehyde substrate; Potency, µM (series often up to 75.3 µM), for the others: at the highest dose activity, negative = inhibition, hits mostly inhibitors; 220,000 compounds, 7.3% hits; AID 1030; active = well fitted inhibition curve with a large enough effect, not every such curve was filed as active; inconclusive = small, poorly fitted or top-dose-only effect, or another doubt; inactive = no such curve, though single readings can be large or run the other way;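 note: potency is the fitted concentration of half-maximal effect; plate controls were no enzyme wells and a reference inhibitor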
# NPSR antagonist = blocks cAMP signaling of the human neuropeptide S receptor. Q6W5P4. 220,000 compounds, 1% hits. Potency, µM (highest dose often 38.3 µM), without a hit: top-dose activity change, negative = inhibition, usual class: inhibitors. CHO-NPSR cells, cAMP TR-FRET, antagonist mode; note: potency is the fitted concentration of half-maximal effect; nearly all actives have a fitted effect of over 50% in size
# Target sequence (Q6W5P4 whole entry, looked up): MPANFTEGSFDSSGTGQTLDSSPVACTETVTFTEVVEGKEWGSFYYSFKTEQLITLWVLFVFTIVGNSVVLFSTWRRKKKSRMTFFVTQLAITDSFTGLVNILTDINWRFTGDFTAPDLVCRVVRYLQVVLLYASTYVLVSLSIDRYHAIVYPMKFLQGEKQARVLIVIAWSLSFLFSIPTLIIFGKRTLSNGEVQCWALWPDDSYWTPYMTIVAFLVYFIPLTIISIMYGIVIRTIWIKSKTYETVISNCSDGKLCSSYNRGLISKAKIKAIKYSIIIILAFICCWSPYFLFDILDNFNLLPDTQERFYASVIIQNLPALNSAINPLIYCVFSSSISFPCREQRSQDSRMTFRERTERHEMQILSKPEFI
# ALOX12 inhib = 12-hLO (ALOX12) enzyme inhibition; purified 12-hLO, xylenol orange hydroperoxide absorbance; 150,000 compounds, 0.12% hits; Potency, µM (highest dose often 57.1 µM), without a hit: at the highest dose activity change, negative = inhibition, actives largely listed as inhibitors; P18054; note: potency is the fitted concentration of half-maximal effect; nearly all actives have a fitted effect of over 55% in size
#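 Lipoxygenase turnover measured by absorbance at 573 and 405 nm after Fe-XO development. Human 12hLO 150 nM, arachidonate 40 uM, pH 7.0 Hepes buffer with detergent; 15 min compound preincubation, 30 min reaction.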
# HPGD block = inhibitors of human 15-hydroxyprostaglandin dehydrogenase (HPGD) | purified HPGD, NADH fluorescence kinetic, PGE2 substrate | Potency, µM, inactives show at the top dose activity change, negative = inhibition, actives largely listed as inhibitors | P15428 | 150,000 compounds, 4.3% hits; active = well fitted inhibition curve with a large enough effect, not every such curve was filed as active; inconclusive = small, poorly fitted or top-dose-only effect, or another doubt; inactive = no such curve, though single readings can be large or run the other way; note: potency is the fitted concentration of half-maximal effect
# Target sequence (P15428 whole entry, looked up): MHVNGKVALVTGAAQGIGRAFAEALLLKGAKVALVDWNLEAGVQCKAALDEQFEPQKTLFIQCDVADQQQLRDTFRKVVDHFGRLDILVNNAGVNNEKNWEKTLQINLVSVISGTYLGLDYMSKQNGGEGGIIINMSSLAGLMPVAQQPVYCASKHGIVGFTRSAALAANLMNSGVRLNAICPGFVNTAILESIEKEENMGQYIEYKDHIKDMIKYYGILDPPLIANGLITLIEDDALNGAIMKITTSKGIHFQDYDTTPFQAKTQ
#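 NADH formation kinetics: reaction with 30 uM PGE2 and 1 mM NAD+ (final), 20 nM enzyme, Tris-HCl pH 8 with Tween 20, after 15 min compound preincubation at room temperature. Fluorescence change, last versus first of five reads.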
# IMPase inh = IMPase inhibition in cells | P97697 | CHO-M1 cells, IP1 accumulation, HTRF TR-FRET ratio | inhibition (IP1 accumulation), % at 46.1 µM | 120,000 tested, under 10 active | AID 901; active = well fitted curve in the direction sought with a large enough effect in the signal ratio, not every such curve was filed as active; inconclusive = small, poorly fitted or top-dose-only effect, or a change in a side signal; inactive = no such curve, though single readings can be large or run the other way; the % refers to the signal ratio;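 note: cells stimulated with carbachol in lithium chloride buffer; plate controls were DMSO basal wells for no effect and reference inhibitor wells for full effect; higher means more IMPase inhibition seen as more IP1 and lower FRET ratio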
#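 Measured: the HTRF emission ratio (665/620 nm) plus the 620 nm donor channel, each fitted to the Hill equation to give AC50. Cells were CHO-M1 given compounds up to 46 uM and a 30 min carbachol stimulation at 37C.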
# Starred values were filed as active, the others as inactive; ? = inconclusive; . = not tested or not shown; [ ] = remark or other dose. Rows were chosen to be rich in hits. Some 8.9% of all compounds tested hit in one or more screens of this group. Unless noted, calls come from the whole dose curve; as a rule, active = well fitted curve in the direction sought with a large enough effect; inconclusive = small, poorly fitted or top-dose-only effect, or another doubt; inactive = no such curve, though single readings can be large; an effect the other way counts as inactive or inconclusive. Unless noted, % is set by controls: 0 for no effect and ±100 for the full control effect.
SMILES,IMPase Li inh,ALDH1A1 inh,NPSR antagonist,ALOX12 inhib,HPGD block,IMPase inh
CCC1CCCCN1C(=O)COc1ccccc1NC(C)=O (stereo unspecified),-5.9%,3.55µM*,7.5%,.,.,.
CCOC(=O)C1(Cc2ccc(OC)cc2)CCN(C(=O)Cn2cnnn2)CC1,-0.1%,-0.8%,2.5%,.,.,.
Cc1ccc(NS(=O)(=O)c2cc(-c3n[nH]c(=O)c4ccccc34)ccc2C)cc1,19.6%,?,-2.4%,-13.7%,20µM*,.
CCOC(=O)c1c(C)nn(-c2ncccc2NC(=O)NC(C)C)c1C,.,-4.1%,-19.0%,.,.,.
Cn1c(=O)c2c(ncn2CC(=O)Nc2cccc(S(=O)(=O)Nc3ccccc3F)c2)n(C)c1=O,3.0%,7.94µM*,10.2%,.,.,.
Cc1ccc2nc(-c3ccc(NC(=O)CCS(=O)(=O)c4ccccc4)cc3)sc2c1,12.6µM*,?,12.1%,-2.5%,?,-11.9
CCOC(=O)c1c(/N=C/c2cccc([N+](=O)[O-])c2O)sc2c1CCC2,.,?,15.8%,.,.,.
COC(=O)c1ccc(CSc2nc3c(c(=O)n2-c2ccc(C)cc2)SCC3)o1,13.4%[38.3 µM],-5.6%,-27.3%[46.1 µM],-12.6%,-10.9%,23.4
O=C(NC1CCCCC1)N1CCN(S(=O)(=O)c2ccc(F)cc2)CC1,1.3%,5.9%,-6.6%,.,.,.
CCOCCCNC(=O)C(c1ccc(OC)cc1)N(Cc1ccc2c(c1)OCO2)C(=O)c1ccccc1O (stereo unspecified),5.9%,2µM*,-31.1%,.,.,.
CC(C)Cn1c(SC(C)C(=O)Nc2ccc3c(c2)OCCO3)nc2ccccc2c1=O (stereo unspecified),19.0%[38.3 µM],15.8µM*,?,-8.5%,-14.3%,5.8
O=C(Oc1cccc(C(=S)N2CCCCC2)c1)c1ccccc1,0.1%,2.51µM*,-3.2%,.,.,.
CCCn1[nH]cc(SC)c(=O)c1=O,-0.6%[38.3 µM],22.4µM*,-12.7%[46.1 µM],-18.9%,-6.3%,8.8
Cc1ccc(Cn2cnc3c(nnn3Cc3ccc(Cl)cc3)c2=O)cc1,8.3%[38.3 µM],10.0%,-7.4%[46.1 µM],6.0%,-6.0%,-5.9
COc1cccc(CS(=O)(=O)c2nnnn2C2CCCCC2)c1,-3.6%,1.1%,.,.,-1.8%,.
COc1ccc(N2C(=O)CC(Sc3nccc(C)n3)C2=O)cc1 (stereo unspecified),-8.2%[38.3 µM],22.4µM*,-6.0%[46.1 µM],2.6%,-2.2%,2.6
COc1ccccc1CCNC(=O)c1csc2c1CCCC2,9.5%,?,-47.0%,.,.,.
CCOc1ccc(N=Nc2c(=O)[nH]n3c(=O)c4c([nH]c23)CCCC4)cc1,6.8%,3.8%,-31.3%,0.1%,?,.
Cc1[nH]nc2c1C(c1ccccc1F)CC(=O)N2 (stereo unspecified),1.2%[38.3 µM],22.4µM*,-5.5%[46.1 µM],9.4%,-18.1%,1.9
COc1ccc(NC2=CC(c3cccc(OC)c3)N(c3ccc(OC)cc3)C2=O)cc1 (stereo unspecified),-0.2%,25.1µM*,-8.2%,-5.5%,?,.
Cc1ccc(NC(=O)Cn2cnc3cc([N+](=O)[O-])ccc3c2=O)c(Cl)c1,.,2.82µM*,-13.9%,.,.,.
CC1=NN(Cc2ccccc2)C(=O)/C1=C\c1ccc(N(C)C)cc1,33.8%[38.3 µM],14.1µM*,-0.5%[46.1 µM],-1.9%,-6.0%,4.6
C=CCNC(=S)Nc1sc2c(c1C(N)=O)CCCC2,.,.,-4.8%,.,.,.
CC(C)CNC(=O)c1nc(-c2ccccc2)n(-c2ccccc2)n1,11.4%[38.3 µM],12.6µM*,-3.8%[46.1 µM],-8.1%,-1.8%,5.0
COc1ccc(CCC(=O)N2CCN(S(=O)(=O)c3ccc4ccccc4c3)CC2)cc1,3.8%[38.3 µM],14.1µM*,-24.1%[46.1 µM],-6.4%,-18.9%,-12.9
SMILES,IMPase Li inh,ALDH1A1 inh,NPSR antagonist,ALOX12 inhib,HPGD block,IMPase inh
Cc1cc(C(=O)COc2ccccc2C(N)=O)c(C)n1C1CC1,23.2%,?,-10.4%,.,.,.
COc1ccccc1N1CCN(Cc2nnc(-c3ccccc3C)o2)CC1,.,.,.,.,.,7.2
Cc1ccc(-c2nc(NC(=O)CSc3nnnn3-c3ccccc3)ns2)cc1,10µM*,?,7.1%[46.1 µM],-8.6%,?,?
Cc1cc(=O)[nH]c(SCC(=O)c2ccccc2)c1C#N,2.5%[38.3 µM],17.8µM*,-1.6%[46.1 µM],-9.7%,?,2.0
O=C(c1ccc(S(=O)(=O)c2ccccc2)cc1)N1CCc2ccccc2C1,25.9%,-15.5%,-7.0%,-5.8%,17.8µM*,.
CCOC(=O)c1c(NC(=O)/C=C/C(=O)O)sc(C)c1-c1ccc(C(C)(C)C)cc1,11.2%,28.2µM*,10µM*,.,.,.
N#CCCn1c(=O)c(-c2ccc(Cl)cc2)nc2cnc(Oc3cccc(Cl)c3)nc21,11.2µM*,?,.,-4.4%,-7.2%,.
Cn1c(=O)c2c(SCc3c(F)cccc3Cl)nc(CC(C)(C)C)nc2n(C)c1=O,23.6%[38.3 µM],-3.4%,10µM*,3.6%,-7.2%,-1.3
COc1ccc(CCN2C(=O)CC(NNC(=O)c3ccccc3Br)C2=O)cc1 (stereo unspecified),-2.7%,-10.7%,11.3%,0.0%,-8.4%,-12.8
CCN(CC)S(=O)(=O)c1ccc(N2CCCCC2)c(NC(=O)/C=C/c2cc(OC)c(OC)c(OC)c2)c1,6.0%,12.6µM*,-4.5%,-2.1%,-28.7%,.
CC(C)(C)NC(=O)C(c1ccc(O)cc1)N(C(=O)CCC(=O)Nc1nccs1)c1cccc(F)c1 (stereo unspecified),-4.3%,3.2%,0.4%,.,.,.
Cc1cccc(OCC(=O)NC(=S)Nc2ccc(S(=O)(=O)NC3CCCCC3)cc2)c1,38.8%[38.3 µM],15.8µM*,-15.5%[46.1 µM],-16.9%,?,-1.2
CN(C)C(=O)CN1CCN(c2nc3nonc3nc2N2CCCCC2)CC1,2.1%,0.5%,15.5%,.,.,.
COc1ccccc1N1C(=O)C2C(c3ccccc3F)NN(C(=O)c3ccc(C)cc3)C2C1=O (stereo unspecified),6.5%,8.5%,1.1%,-9.5%,?,.
O=C(NCC1CCCO1)C1CCN(S(=O)(=O)c2ccccc2)CC1 (stereo unspecified),0.6%,2.3%,-18.3%,.,.,.
Cc1c(N2C(=O)/C(=C\C3CC=CCC3)SC2=S)c(=O)n(-c2ccccc2)n1C (stereo unspecified),24.6%,1.26µM*,-23.0%,.,.,.
CCCc1cc2c(=O)c(-c3ccc4c(c3)OCCO4)c(C)oc2cc1OS(C)(=O)=O,25.1%,0.355µM*,?,-4.1%,-12.2%,7.1
O=C(O)c1ccccc1SC1CC(=O)N(C2CCCCC2)C1=O (stereo unspecified),8.2%,0.631µM*,2.8%[46.1 µM],0.0%,-7.7%,-5.0
CCOC(=O)c1c(Nc2cccc(O)c2)nnc(-c2ccccc2)c1-c1ccccc1,.,.,.,.,.,5.6
O=C(N/N=C/c1ccc(O)c(O)c1O)/C(=C/c1ccc([N+](=O)[O-])cc1)NC(=O)c1ccccc1,9.9%[38.3 µM],10µM*,-9.4%[46.1 µM],-22.5%,25.1µM*,4.5
COC(=O)c1ccc(NC(=O)COc2ccc(C3C(C#N)=C(N)Oc4c3ccc3ccccc43)cc2OC)cc1 (stereo unspecified),-13.7%[38.3 µM],0.0%,-13.3%[46.1 µM],-3.4%,-11.6%,2.4
COc1ccc(Cl)cc1NC(=O)CCc1nc(-c2ccccc2F)no1,1.0%,4.2%,-8.6%,.,.,3.8
CCOC(=O)C1=NN(c2ccccc2)C(=O)C1,.,.,-14.0%,.,.,.
